Bioassay records deposited in PubChem by several laboratories.
VLA-4 inh: inhibition in human VLA-4 binding assay, primary screen, VLA-4 allosteric modulator project, MLPCN library, flow cytometry, VLA-4 expressing cells; ligand binding flow cytometry; inhibition, % (about 7 µM as worked out from the volumes in the protocol); 330,000 compounds, 0.2% hits; AID 2557, 2010; in the data active = inhibition above about 50%
Bfl-1 A1 inh: caspase 3/7 activation in MEF A1-2A-BIM cells, primary screen, A1 inhibitor project, cell-based, luminescence, HTS; Caspase-Glo 3/7 luminescence, 3 h; percent of clofoctol response, vehicle zero; caspase activation, % (test concentration not listed); 330,000 compounds, 0.066% hits; AID 2462, 2010;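 active = over half of replicate activation scores above 10%, or exactly half above 10 with the replicate mean above 10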
B2AR ag: beta2AR agonists driving receptor internalization, primary screen, cell-based, FAP fluorogen, flow cytometry; Beta-2 adrenergic receptor (Homo sapiens), P07550; Am2.2-beta2AR cells; response, % (no concentration beside the values); 340,000 compounds, 0.43% hits; AID 504454, 2011;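 active = response above a set limit, near 3 SD of response in nonfluorescent compounds, cut at about 42% in these data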
Target sequence (P07550 whole entry, looked up): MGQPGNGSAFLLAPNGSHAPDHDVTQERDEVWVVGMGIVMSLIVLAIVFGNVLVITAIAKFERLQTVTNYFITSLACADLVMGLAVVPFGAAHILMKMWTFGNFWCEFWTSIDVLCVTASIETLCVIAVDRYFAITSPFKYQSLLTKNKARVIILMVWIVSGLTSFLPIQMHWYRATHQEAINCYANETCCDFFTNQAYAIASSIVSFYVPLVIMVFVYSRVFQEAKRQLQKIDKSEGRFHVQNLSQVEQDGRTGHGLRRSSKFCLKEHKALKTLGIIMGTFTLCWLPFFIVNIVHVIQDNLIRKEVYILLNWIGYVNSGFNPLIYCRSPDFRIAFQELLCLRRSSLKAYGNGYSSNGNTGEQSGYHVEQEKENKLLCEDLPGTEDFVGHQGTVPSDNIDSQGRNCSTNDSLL
GRK2 aptamer HTS: compounds blocking aptamer binding on GRK2 – biochemical, human GRK2, bead flow cytometry, HTS, primary screen; Beta-adrenergic receptor kinase 1 (Homo sapiens), P25098; FAM-aptamer displacement from GRK2; 330,000 compounds, 0.59% hits; inhibition of aptamer binding, % at 10 µM;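 active = inhibition of aptamer binding above 40%, roughly 3 SD of noise, on plates passing a quality check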;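 note: median bead fluorescence of bound FAM aptamer so fluorescent compounds give negative values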
NTR1 ag: agonists of human NTR1, primary screen, imaging, U2OS cells, beta-arrestin-GFP, high content. NTR1-U2OS beta-arrestin-GFP spot imaging, agonist mode. activation, % at 20 µM. 330,000 compounds, 0.17% hits. AID 493036, 2011;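 active = activation at or above 40% of the spot to cytoplasm intensity ratio, with at least 20 cells analyzed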
A number is an active result. Sampled rows, rich in hits. Any-hit rate of the full collection: about 1.3%.

How did Cc1cc(=O)oc2c(C)c(OC(C)C(=O)Nc3ccc(N4CCC(C)CC4)cc3)ccc12 (stereo unspecified) do in these assays?
VLA-4 inh: inactive; Bfl-1 A1 inh: inactive; B2AR ag: 83; GRK2 aptamer HTS: inactive; NTR1 ag: inactive

Results for CC(=O)c1ccc(OCCCC(=O)Nc2cccc(S(=O)(=O)N3CCCCCC3)c2)cc1 ?
VLA-4 inh: inactive; Bfl-1 A1 inh: inactive; B2AR ag: inactive; GRK2 aptamer HTS: inactive; NTR1 ag: inactive

What do the screens show for `O=C(Cn1[nH]c(=O)c2ccccc2c1=O)OCC(=O)N1CCc2ccccc2C1`?
VLA-4 inh: inactive; Bfl-1 A1 inh: 8.3; B2AR ag: inactive; GRK2 aptamer HTS: inactive; NTR1 ag: inactive

What do the screens show for `CC1(C)c2cc(O)ccc2OC1N1CCOCC1` (stereo unspecified)?
VLA-4 inh: inactive; Bfl-1 A1 inh: 9.5; B2AR ag: inactive; GRK2 aptamer HTS: inactive; NTR1 ag: inactive

Results for O=C1/C(=C\c2c(NCCOCCO)nc3ccccn3c2=O)SC(=S)N1Cc1ccco1 ?
VLA-4 inh: inactive; Bfl-1 A1 inh: 9.1; B2AR ag: inactive; GRK2 aptamer HTS: inactive; NTR1 ag: inactive

What do the screens show for `Cc1ccc(C(=O)Nc2cccc(S(=O)(=O)N3CCOCC3)c2)cc1[N+](=O)[O-]`?
VLA-4 inh: inactive; Bfl-1 A1 inh: inactive; B2AR ag: inactive; GRK2 aptamer HTS: inactive; NTR1 ag: inactive

What do the screens show for `CCN1CCN(c2cc(N3CCN(C(=O)c4ccco4)CC3)c3c4c(onc24)-c2ccccc2C3=O)CC1`?
VLA-4 inh: inactive; Bfl-1 A1 inh: inactive; B2AR ag: inactive; GRK2 aptamer HTS: inactive; NTR1 ag: inactive

What do the screens show for `O=C(COC(=O)Cc1ccc(Cl)cc1)Nc1ccc(OC(F)F)cc1`?
VLA-4 inh: inactive; Bfl-1 A1 inh: inactive; B2AR ag: inactive; GRK2 aptamer HTS: 44; NTR1 ag: inactive

What do the screens show for `COc1cc(CNc2ccc3[nH]c(=O)[nH]c3c2)cc(Br)c1OCc1ccc(F)cc1`?
VLA-4 inh: inactive; Bfl-1 A1 inh: inactive; B2AR ag: inactive; GRK2 aptamer HTS: inactive; NTR1 ag: inactive

What do the screens show for `CCCCc1ccc(NC(=S)Nc2ccc(Nc3ccc(OC)cc3)cc2)cc1`?
VLA-4 inh: inactive; Bfl-1 A1 inh: inactive; B2AR ag: 56; GRK2 aptamer HTS: inactive; NTR1 ag: inactive

What do the screens show for `Cc1[nH]ccc(=O)c1OCc1ccccc1`?
VLA-4 inh: inactive; Bfl-1 A1 inh: inactive; B2AR ag: inactive; GRK2 aptamer HTS: inactive; NTR1 ag: inactive

How did COc1ccc(Cl)cc1S(=O)(=O)N(C)CC(=O)N1CCCC1 do in these assays?
VLA-4 inh: inactive; Bfl-1 A1 inh: inactive; B2AR ag: inactive; GRK2 aptamer HTS: inactive; NTR1 ag: inactive

What do the screens show for `O=S(=O)(c1cnc(Cl)c(Br)c1)N1CCc2ccccc21`?
VLA-4 inh: inactive; Bfl-1 A1 inh: inactive; B2AR ag: 56; GRK2 aptamer HTS: inactive; NTR1 ag: inactive

What do the screens show for `CCc1ccc(-c2ccc(SCC(=O)Nc3nnc(C)s3)nn2)cc1`?
VLA-4 inh: inactive; Bfl-1 A1 inh: inactive; B2AR ag: inactive; GRK2 aptamer HTS: inactive; NTR1 ag: inactive

Results for O=C(CSc1nnc(-c2ccncc2)o1)Nc1ccc(F)c(F)c1 ?
VLA-4 inh: inactive; Bfl-1 A1 inh: 21; B2AR ag: inactive; GRK2 aptamer HTS: inactive; NTR1 ag: inactive

What do the screens show for `CC(=O)N1c2ccc(S(=O)(=O)N3CCC(C(=O)Nc4cccc(Cl)c4)CC3)cc2CC1C` (stereo unspecified)?
VLA-4 inh: inactive; Bfl-1 A1 inh: inactive; B2AR ag: inactive; GRK2 aptamer HTS: 85; NTR1 ag: inactive

What do the screens show for `COc1ccc(Cc2nc3ccc(C(=O)NCc4cc(C)no4)cc3o2)cc1OC`?
VLA-4 inh: inactive; Bfl-1 A1 inh: inactive; B2AR ag: inactive; GRK2 aptamer HTS: inactive; NTR1 ag: inactive

How did CC1(C)C(/C=C/C=C/C=C/C=C2\N(CCCCS(=O)(=O)O)c3ccc4ccccc4c3C2(C)C)=[N+](CCCCS(=O)(=O)[O-])c2ccc3ccccc3c21 do in these assays?
VLA-4 inh: inactive; Bfl-1 A1 inh: inactive; B2AR ag: 58; GRK2 aptamer HTS: inactive; NTR1 ag: inactive

What do the screens show for `CCC(C)Nc1nc2c(c(=O)[nH]c(=O)n2C)n1CCCc1ccccc1` (stereo unspecified)?
VLA-4 inh: inactive; Bfl-1 A1 inh: inactive; B2AR ag: inactive; GRK2 aptamer HTS: inactive; NTR1 ag: inactive

How did O=C(N/N=C/c1ccccc1)c1cc(=O)[nH]c2ccccc12 do in these assays?
VLA-4 inh: inactive; Bfl-1 A1 inh: inactive; B2AR ag: inactive; GRK2 aptamer HTS: inactive; NTR1 ag: inactive

How did C[C@@H]1C=CC(=O)O[C@@H]1c1ccc(C(F)(F)F)cc1 do in these assays?
Bfl-1 A1 inh: inactive; NTR1 ag: inactive

What do the screens show for `CC1=C/C(=N\OS(=O)(=O)c2ccccc2)C(C)=CC1=O`?
VLA-4 inh: inactive; Bfl-1 A1 inh: 17; B2AR ag: inactive; GRK2 aptamer HTS: inactive; NTR1 ag: inactive

How did CCOC(=O)c1c(C)[nH]c(C(=O)COC(=O)/C=C/c2ccc3c(c2)OCO3)c1C do in these assays?
VLA-4 inh: inactive; Bfl-1 A1 inh: inactive; B2AR ag: 53; GRK2 aptamer HTS: inactive; NTR1 ag: inactive

Results for CC(=O)NC(CC(=O)OCC(=O)c1ccc(NC(=O)CC(C)C)cc1)c1ccccc1 (stereo unspecified) ?
VLA-4 inh: inactive; Bfl-1 A1 inh: inactive; B2AR ag: inactive; GRK2 aptamer HTS: inactive; NTR1 ag: inactive

Results for C/C(=N/NC(=O)Nc1ccccc1)c1ccc(C)cc1 ?
VLA-4 inh: inactive; Bfl-1 A1 inh: inactive; B2AR ag: inactive; GRK2 aptamer HTS: inactive; NTR1 ag: inactive

What do the screens show for `Cc1ccc(C(=O)Nc2ccccc2[N+](=O)[O-])cc1S(=O)(=O)N1CCOCC1`?
VLA-4 inh: inactive; Bfl-1 A1 inh: inactive; B2AR ag: inactive; GRK2 aptamer HTS: inactive; NTR1 ag: inactive

Results for CCOC(=O)Cc1csc(/N=C/c2c(O)n(-c3ccc(C)c(C)c3)c(=O)c3ccccc23)n1 ?
VLA-4 inh: inactive; Bfl-1 A1 inh: 22; B2AR ag: inactive; GRK2 aptamer HTS: inactive; NTR1 ag: inactive

Results for CCOc1cc(/C=C(/C#N)C(=O)Nc2ccc(O)cc2)cc(Br)c1O ?
VLA-4 inh: inactive; Bfl-1 A1 inh: inactive; B2AR ag: 52; GRK2 aptamer HTS: inactive; NTR1 ag: inactive

How did N=c1c2c(-c3ccccc3)c(-c3ccccc3)n(Cc3ccco3)c2ncn1Cc1ccco1 do in these assays?
VLA-4 inh: inactive; Bfl-1 A1 inh: inactive; B2AR ag: inactive; GRK2 aptamer HTS: inactive; NTR1 ag: 42

Results for COc1ccc(C/C(C)=N/NC(=S)Nc2ccc(Cl)cc2)cc1 ?
VLA-4 inh: inactive; Bfl-1 A1 inh: inactive; B2AR ag: 58; GRK2 aptamer HTS: inactive; NTR1 ag: inactive
